High-throughput results deposited in PubChem by National Center for Advancing Translational Sciences (NCATS).
An excerpt weighted towards active compounds, which were near 3.8% of everything screened.
HepG2 viability = qHTS for Inhibitors of TGF-b: Cytotox Counterscreen | HepG2 CAGA-GFP viability, ATP luminescence, 18 h | Potency, µM (highest dose often 46.1 µM), for the others: top-dose activity change, negative = cytotoxicity, actives largely listed as cytotoxic | 410,000 compounds, 0.76% hits
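CellTiter-Glo luminescence gave cytotoxicity after 18 hours at 37 degrees C. The cells were HepG2 CAGA-GFP in 1% FBS DMEM, stimulated with 500 pg/mL TGF-beta after compound addition. %Activity was normalised to no-cell wells (complete cell-killing) and DMSO (no toxicity), and curves were fitted and classified.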
Nrf2 block = Nrf2 qHTS screen for inhibitors; A549 ARE-Fluc reporter, luciferase luminescence, 18-24 h; Potency, µM (top dose mostly 46 µM), inactives show at the top dose activity change, negative = inhibition, hits mostly inhibitors; 360,000 compounds, 2.1% hits; note: % is set by controls: 0 for no effect and ±100 for the full control effect; nearly all actives have a fitted effect of over 60% in size
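Concentration-response testing used A549 ARE_Fluc cells at 5000 cells/well. Following an 18-24 h compound incubation, viability was read by fluorescence (Ex 405/Em 525) and luciferase output by luminescence.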
ATXN viability = Viability Counterscreen for Primary qHTS for Inhibitors of ATXN expression. S2 cells (HEK-293 line with an ATXN2-luciferase reporter) viability, CellTiter-Fluor protease fluorescence, 24 h. Potency, µM (series often up to 56.7 µM), usual class: cytotoxic. 400,000 compounds, 0.49% hits. AID 651635, 2014; note: nearly all actives have a fitted effect of over 40% in size
TGFb SMAD3 inh = qHTS for Inhibitors of TGF-b; 410,000 compounds, 1.2% hits; AID 588855, 2011; Potency, µM (doses to about 46.1 µM), inactives show at the highest dose activity, negative = inhibition, actives largely listed as inhibitors; HepG2 CAGA-GFP TGF-b/SMAD3 reporter, GFP fluorescence, 18 h; TGF-beta stimulated, 500 pg/mL final; note: % is set by controls: 0 for no effect and ±100 for the full control effect; nearly all actives have a fitted effect of over 65% in size
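Using HEPG2 CAGA-GFP reporter cells at 1000 cells/well, we pinned test compounds, stimulated with recombinant TGF-beta (500 pg/mL final) and measured total well GFP after 18 h.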
A549 viability = Nrf2 qHTS screen for inhibitors: counterscreen for cytotoxicity; A549 ARE-Fluc cells, CellTiter-Fluor viability, 18-24 h; Potency, µM (doses to about 46 µM), inactives show at the top dose activity change, negative = cytotoxicity, usual class: inhibitors; 390,000 compounds, 0.16% hits; AID 504648, 2011; note: % is set by controls: 0 for no effect and ±100 for the full control effect
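A549 ARE_Fluc cells in 5% FBS OPTI-MEM were exposed to compounds in concentration-response for 18-24 h at 37 deg C. Viability was read by CellTiter-Fluor fluorescence (Ex 405/Em 525) after 30 min, before the luciferase read.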
ATXN2 expr inh = Primary qHTS for Inhibitors of ATXN expression. AID 1745845, 2022. 360,000 compounds, 0.72% hits. HEK-293 ATXN2-luciferase reporter, luminescence, 24 h. Potency, µM (doses to about 57 µM), for inactives: at the highest dose activity change, negative = inhibition, usual class: inhibitors; note: % is set by controls: 0 for no effect and ±100 for the full control effect; nearly all actives have a fitted effect of over 55% in size
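ATXN2-luciferase reporter cells (luciferase flanked by upstream and downstream ATXN2 gene portions) were treated 24 h at 37 °C with compounds at up to 57 uM. SteadyGlo luminescence gave expression; GF-AFC fluorescence gave viability.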
Starred values were filed as active, the others as inactive; i = inactive; u = inconclusive; x = no result shown; ! = a repeat was not active; [ ] = remark or other dose. Calls come from the whole dose curve; as a rule, active = well fitted curve in the direction sought with a large enough effect; inconclusive = small, poorly fitted or top-dose-only effect, or another doubt; inactive = no such curve, though single readings can be large; an effect the other way counts as inactive or inconclusive. Potency is the fitted concentration of half-maximal effect.

SMILES	HepG2 viability	Nrf2 block	ATXN viability	TGFb SMAD3 inh	A549 viability	ATXN2 expr inh
O=C(Nc1cccc(-c2csc(Nc3ccc(Cl)cc3)n2)c1)c1ccccc1	-17%	u	16µM*	u	-17%	u
O=C(COc1ccc(F)cc1)N1CCC(Cc2ccccc2)CC1	-11%	12%	u	-3%	3%	17%
CN1CCN(C(=O)/C=C/c2ccc([N+](=O)[O-])o2)CC1	-119%	u	x	11µM*	u	x
CCOC(=O)c1ccccc1NC(=O)C1CCCO1 (stereo unspecified)	-33%	u	i	-4%	-3%	-6%
C=CCNc1nc(NCc2ccc(NC(C)=O)cc2)c2sc(-c3ccccc3)cc2n1	11µM*	x	32µM*	u	x	u
CCc1nc2ccccc2c(C(=O)OCC(=O)NCc2ccc3c(c2)OCO3)c1C	-9%	1%	i	u	0%	-4%
Cc1oc(-c2ccccc2)cc1C(=O)Nc1cccc(/C=C/C(=O)O)c1	1%	23µM*	i	22%	-25%	1%[11.3 µM]
Cc1cc(C)cc(NC(=O)CCc2nc3sc4c(c3c(=O)[nH]2)CCCC4)c1	-85%	u	u	u	u	8.9µM*
CC(=O)c1ccc(OCCCC(=O)Nc2ccc(C)c(S(=O)(=O)N3CCCCC3)c2)cc1	10%	18µM*	u	u	-29%	u
Cc1ccc(C)c(Nc2nn3c(=O)c4ccc(C(=O)NCCc5ccccc5)cc4nc3s2)c1	-2%	u	i	11%	8%	4%
Cc1cccc(OCCCn2c(CCNC(=O)C3CCCCC3)nc3ccccc32)c1	-70%	u	x	22µM*	u	x
Cc1nc(N2CCN(c3ccccn3)CC2)c2c(C)c(C(=O)Nc3ccc(F)cc3F)sc2n1	-5%	u	u	-24%	2%	u
CC1CC(=O)Nc2ccccc2N1S(=O)(=O)c1cccc(Cl)c1 (stereo unspecified)	-7%	2%	i	-1%	2%	11%
COc1ccccc1CNc1nc(NCC2CC2)nc2ccsc12	10µM*	x	x	13µM*	x	u
CCOc1ccccc1N(C(=O)c1snc(C(N)=O)c1N)C(C(=O)NCCC(C)C)c1ccco1 (stereo unspecified)	0%	26µM*	i	-9%	u	-5%
CCOC(=O)c1c(C)oc2c1c(C=NCC1CCCO1)c(O)c1ccccc12 (stereo unspecified)	3%	-1%	i	-5%	-7%	3%
COc1ccc(Nc2oc(COc3ccccc3F)nc2C#N)cc1	-27%	7%	35µM*	-2%	-1%	u
NC(=O)C(=O)N/N=C/c1c(F)c(F)c(F)c(F)c1F	-15%	6%	i	19%	-5%	-23%
C[C@@H]1CN([C@H](C)CO)C(=O)Cc2cc(NC(=O)Nc3ccccc3)ccc2O[C@@H]1CN(C)Cc1ccc2c(c1)OCO2	18µM*	-89%	u	16µM*	u	u
CCc1nnc(NC(=O)C2CCN(C(=O)c3ccco3)CC2)s1	-4%	-19%	i	2%	-8%	-4%
Oc1[nH]c2ccccc2c1N=Nc1nc2ccccc2s1	-21%	u	i	11%	-1%	77%
CCc1ccccc1NC(=O)c1cnc2sc(N3CCCC3)nn2c1=O	-5%	24%	x	-19%	10%	x
COc1ccc(OC)c(CN2C(=O)c3ccccc3C2c2nnnn2C2CCCC2)c1 (stereo unspecified)	x	x	i	x	x	-10%
CSc1ccc(CN2CCC(n3nccc3NC(=O)c3ccccc3C)CC2)cc1	-21%	1%	i	1%	-11%	-10%
CN(C)C(=O)c1ccc(N=Nc2c(O)c3ccccc3[nH]c2=O)cc1	11µM*	0%	u	15%	1%	-34%
SMILES	HepG2 viability	Nrf2 block	ATXN viability	TGFb SMAD3 inh	A549 viability	ATXN2 expr inh
CCS(=O)(=O)c1ncc(Cl)c(C(=O)Nc2c(C(=O)Nc3cccc(C)c3)oc3ccccc23)n1	-20%	24%	u	0.89µM*	-18%	8%
O=C(CSc1nnc(NC(=O)C2CC(=O)N(c3ccc(F)cc3)C2)s1)NCc1ccco1 (stereo unspecified)	-2%	14%	i	29%	8%	3%
CCOC(=O)Nc1ccc2c(c1)N(C(=O)CCN(CC)CC)c1ccccc1S2=O (stereo unspecified)	-95%	-16%	u	14µM*	-3%	14%
Cc1sc(NC(=O)Cn2[nH]c(=O)c3ccccc3c2=O)nc1-c1ccccc1	-99%	16µM*	i	u	-16%	3%
COc1ccc(NC(=O)c2oc3ccccc3c2NC(=O)c2cc3ccccc3o2)cc1	-12%	4%	i	u	3%	-24%
O=C(N/N=C/c1ccc([N+](=O)[O-])o1)c1ccc(O)cc1	-95%	21µM*	u	u	21µM*	11µM*!
CCOC(=O)N1CCC(=C2c3ccc(Cl)cc3CCc3cccnc32)CC1	-22%	-19%	u	-27%	-3%	14µM*!
O=C(c1cccc(F)c1)N1CCN(c2cc(N3CCCCC3)c(F)cc2[N+](=O)[O-])CC1	-28%	21µM*	i	15%	u	-9%
Cc1ccc(NC(=O)c2ncn(CC(=O)N[C@H](C)c3cccc4ccccc34)n2)cc1C	-17%	-20%	i	-4%	u	-15%
NNC(=O)c1sccc1OCc1cccc(C(F)(F)F)c1	0%	-9%	i	2%	-2%	-14%
Nc1ccccc1NC(=O)c1ccc(CNc2nccc(-c3cccnc3)n2)cc1	x	x	x	x	x	69%
C/C(=N\NC(=O)c1c(Br)cnn1C)c1ccc(NC(=O)c2ccc(F)cc2)cc1	2%	u	u	4%	u	8%
Cc1ccc(CN2C(=O)CN(C3CCC(C)CC3)C(=O)C2c2ccc(F)cc2)cc1 (stereo unspecified)	-2%	x	x	-7%	4%	x
CCCC(=O)O[C@]1(C(=O)COC(=O)CC)CC[C@H]2[C@@H]3CCC4=CC(=O)CC[C@]4(C)[C@H]3[C@@H](O)C[C@@]21C	x	x	i	x	x	5%[25.6 µM]
Cc1cccc(C)c1NC(=O)Cn1c(=O)n(Cc2ccc(C(=O)NCc3ccco3)cc2)c(=O)c2sccc21	-67%	18µM*	u	u	-22%	u
CC(C)(C)NC(=O)CN(C(=O)Cn1nnc(-c2ccc(Cl)cc2)n1)C1CCN(Cc2ccccc2)CC1	18µM*	-6%	u	16µM*	u	-16%
COc1ccccc1NC(=O)CSc1nccc(-c2ccco2)n1	-5%	-32%	i	2%	-4%	4%
COc1ccc(S(=O)(=O)N2CCN(CC(=O)Nc3ccc(Cl)c(C(F)(F)F)c3)CC2)cc1	-1%	u	i	u	-25%	u
COc1cccc(NS(=O)(=O)c2cc(-c3cnc(C4CC4)o3)ccc2C)c1	-27%	x	u	2µM*	u	u
CN=c1nc(-c2ccccc2)n(-c2ccccc2)s1	-7%	u	i	-17%	-7%	50%
